Sampled rows, rich in hits. Any-hit rate of the full collection: about 19%.
HT1080-NT tox: kills 2HG-producing HT-1080-NT fibrosarcoma cells | HT-1080-NT fibrosarcoma viability, CellTiter-Glo ATP luminescence, 48 h | Potency, µM (top dose mostly 46.1 µM), for the others: at the top dose activity, negative = less viability, actives largely listed as cytotoxic | actives 1.6% (n = 360,000);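 further: NT is the 2HG producing partner of a matched IDH1 knockdown line; 0% = DMSO-treated cells and -100% = media-only wells without cells; nearly all actives have a fitted effect of over 55% in size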
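Fibrosarcoma NT cells, 750 per well in 5% FBS RPMI, were exposed to compound for 48 hours. Viability: CellTiter-Glo luminescence.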
TDP1 cell CPT: DT40-hTDP1 cell growth loss with CPT. chicken DT40 Tdp1-/-;hTDP1 cells + 20 nM CPT, ATP luminescence, 48 h. Potency, µM (titrated, usually from 46.2 µM), for inactives: top-dose activity change, negative = growth inhibition, usual class: inhibitors. actives 12% (n = 420,000); further: nearly all actives have a fitted effect of over 55% in size
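Cell growth measured by CellTiter-Glo luminescence after a minimum 48 h, 37 C compound exposure with 20 nM CPT in Tdp1-knockout DT40 cells stably expressing hTDP1, seeded 400/well; qHTS titration format.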
HT1080 IDH1KD tx: toxicity to HT-1080 IDH1 knockdown cells (counter line). HT-1080 IDH1 knockdown viability, ATP luminescence, 48 h. Potency, µM (top dose mostly 46.1 µM), inactives show at the top dose activity, negative = toxicity, actives largely listed as cytotoxic. actives 2% (n = 360,000);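 further: 0% = DMSO wells and -100% = cell-free medium wells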
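In this qHTS, HT-1080 cells depleted of IDH1 are exposed for 48 h at 37 °C to compound titrations. Toxicity is scored from CellTiter-Glo luminescence, with DMSO as full viability and medium alone as none.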
KB-V1 MDR tox: KB-V1 MDR subline cytotoxicity | KB-V1 MDR cells viability, CellTiter-Glo, 72 h | Potency, µM (top dose mostly 46.1 µM), actives largely listed as cytotoxic | actives 3.4% (n = 400,000) | AID 1347076; further: nearly all actives have a fitted effect of over 60% in size
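Drug-selected KB-V1 cells, grown in DMEM lacking phenol red with 10% FBS, receive compound titrations; after three days at 37 degrees C, surviving cell ATP is quantified by CellTiter-Glo luminescence and responses normalized and curve-fitted.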
TDP1 cell noCPT: qHTS for Inhibitors of human tyrosyl-DNA phosphodiesterase 1 (TDP1): qHTS in cells in absence of CPT. Potency, µM (series often up to 46.2 µM), for inactives: at the highest dose activity change, negative = growth inhibition, actives largely listed as inhibitors. actives 15% (n = 420,000). DT40 Tdp1-/- hTDP1 cells, no CPT, ATP luminescence, 48 h; further: nearly all actives have a fitted effect of over 55% in size
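Camptothecin absent (DMSO only). Human TDP1-complemented DT40 knockout cells, 400 cells/well, 37 °C for minimum 48 hr; ATP measured via CellTiter-Glo, 30 min dark incubation, luminescence.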
KB-3-1 tox: KB-3-1 parental cell cytotoxicity; KB-3-1 viability, CellTiter-Glo ATP luminescence, 72 h; Potency, µM (titrated, usually from 46.1 µM), most hits filed as cytotoxic; actives 1.4% (n = 400,000); further: nearly all actives have a fitted effect of over 60% in size
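Cytotoxicity in the drug-sensitive parental line KB-3-1 was scored as loss of CellTiter-Glo luminescence following 72 h incubation with compound. Values come from curve fitting of normalized concentration-response data.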
Numbers without * were called inactive; i = inactive; ? = inconclusive; . = not tested or not shown; [ ] = dose if it differs, or a comment. The call rests on the fitted dose curve; in most records, active means well fitted curve in the direction sought with a large enough effect; inconclusive means small, poorly fitted or top-dose-only effect, or another doubt; inactive means no such curve, though single readings can be large; an effect the other way counts as inactive or inconclusive. Unless noted, on the % scale 0 is the no-effect control and ±100 the full control effect; potency means the concentration at half of the fitted maximal effect.

SMILES	HT1080-NT tox	TDP1 cell CPT	HT1080 IDH1KD tx	KB-V1 MDR tox	TDP1 cell noCPT	KB-3-1 tox
COc1ccc(COC(=O)c2cc(S(=O)(=O)N3CCCCC3)ccc2N2CCOCC2)cc1	-0.7%	18.4µM*	4.3%	i	16.4µM*	i
COc1ccc(N/C(N)=N/c2nc(C)cc(C)n2)c(OC)c1	-18.8%	25.9µM*	-15.4%	i	11.6µM*	i
Cc1c(C(=O)NC2CCCc3ccccc32)oc2ccc(S(=O)(=O)N3CCCC3)cc12 (configuration not stated)	-6.2%	8.2µM*	-5.3%	i	?	i
COc1cc(C(=O)Nc2ccc(NC(=O)c3ccc(Br)cc3)cc2)cc(OC)c1OC	.	-1.8%	.	i	-3.7%	i
CCCCCCCCCCn1c2c(c(=N)c3c1CCC3)CCC2	1.03µM*	0.259µM*	?	i	0.0291µM*	?
Cc1ccccc1Cn1c(=O)n(CCc2ccccc2)c(=O)c2sc3ccccc3c21	.	0.5%	.	i	-3.9%	i
CCOC(=O)N1CCC(NC(=O)c2cc(C(=O)Nc3cccc(C(F)(F)F)c3)ccc2CO)CC1	-0.4%	5.17µM*	-7.1%	i	3.26µM*	?
COc1cccc2c(=O)c(C(=O)NCc3cccs3)c[nH]c12	0.7%	-12.5%	-20.8%	?	6.51µM*	?
CC(C)(C)OC(=O)N1CCC(c2c(C(=O)N3CCN(c4ncccn4)CC3)cnn2-c2ccc(F)cc2F)CC1	.	?	.	i	?	i
Cc1ccc(-n2nc(C)c3c(C)c(CCC(=O)NCc4ccccc4Cl)c(C)nc32)cc1C	.	-3.9%	.	i	?	i
CCCCCN(C(=O)CCC(=O)OCc1ccc(Cl)cc1Cl)c1c(N)n(CCCC)c(=O)[nH]c1=O	-23.7%	?	-4.3%	i	?	i
CCC(=O)Oc1ccc2ccccc2c1CNC(=O)c1ccccc1	-10.2%	?	0.4%	14.6µM*	?	?
C[C@H]1COC(=O)[C@@H](CC(=O)OC(C)(C)C)C/C=C\C[C@@H](CC(=O)N[C@H](CO)Cc2ccccc2)C(=O)N1	6.9%	?	9.3%	i	?	i
NC1=NC(=O)/C(=C/c2cn(CCC(=O)O)nc2-c2ccc(Cl)cc2)S1	-12.0%	-16.7%	-0.2%	i	-21.7%	i
CCOCCCNC(=O)c1ccc2nc(-c3ccc(OC)c(OC)c3)c(-c3ccc(OC)c(OC)c3)nc2c1	-0.6%	?	-17.8%	i	?	i
CCOC(=O)c1ccc(NC(=O)CSc2nc3ncc(Br)c(C)c3[nH]2)cc1	.	-20.9%	.	i	2.7%	i
CCN(Cc1ccncc1)Cc1c(O)ccc2cc(Br)ccc12	-20.6%	5.4%	?	i	3.0%	i
COc1ccc2oc(=O)c(-c3cn4c(n3)sc3cc(F)ccc34)cc2c1	.	-11.3%	.	.	5.4%	.
COc1ccc2[nH]cc(CCNc3cc(-c4cccnc4)ncn3)c2c1	.	?	.	.	-24.9%	.
COC(=O)CSC1=C(C#N)C(=O)NC(c2ccccc2)S1 (configuration not stated)	5.3%	2.59µM*	4.9%	?	2.06µM*	?
O=C(COC(=O)c1cc([N+](=O)[O-])ccc1N1CCCC1)Nc1ccccc1OC(F)F	-13.0%	?	3.4%	?	16.4µM*	i
COc1cc(/C=N/Nc2nc(Nc3ccccc3)nc(N3CCOCC3)n2)ccc1OC(=O)c1ccco1	-24.0%	7.31µM*	-18.6%	i	4.11µM*	i
O=C(c1cccc(F)c1)N1CCN(c2cc(N3CCCCC3)c(F)cc2[N+](=O)[O-])CC1	0.0%[9.24 µM]	18.4µM*	2.4%	18.4µM*	18.4µM*	?
CN(C(=O)c1cccs1)C1(C)CCS(=O)(=O)C1 (configuration not stated)	1.3%	-15.0%	-1.1%	?	25.6%	i
COC(=O)c1ccc([C@H]2Nc3ccc(S(=O)(=O)Nc4ccc(F)cc4)cc3[C@H]3C=CC[C@H]32)cc1	.	3.66µM*	.	i	3.26µM*	i
SMILES	HT1080-NT tox	TDP1 cell CPT	HT1080 IDH1KD tx	KB-V1 MDR tox	TDP1 cell noCPT	KB-3-1 tox
CC1(Oc2ccc3ccccc3c2)CCN(Cc2cccn2-c2nccs2)C1 (configuration not stated)	20.6µM*	29.1µM*	14.6µM*	i	23.1µM*	i
CO/N=C\CC(=O)Nc1ccc(Cl)c(Cl)c1	8.2µM*	?	6.51µM*	?	?	7.31µM*
NC(=O)C1CCN(c2nc(C3CC3)nc3c2nnn3Cc2ccccc2Cl)CC1	2.9%	-6.7%	-1.1%	i	-20.8%	i
CCOC(=O)CC(=O)c1[nH]c(C)c(C(=O)OCC)c1C	3.1%	-9.9%	7.4%	i	-4.6%	i
COCCn1c(C)cc(O)c(C(c2ccc(Cl)cc2)N2CCCCC2)c1=O (configuration not stated)	.	4.1%	.	i	0.4%	i
O=C(Nc1nnc(C23CC4CC(CC(C4)C2)C3)s1)c1ccc(N2C(=O)CCC2=O)cc1	1.6%	?	-3.5%	i	25.9µM*	i
COc1ccc(S(=O)(=O)N2CCC[C@H]2C(=O)N2CCC[C@H]2C(=O)N(C)Cc2ccccc2)cc1C	14.9%	?	5.6%	i	-28.5%	i
C=CC(C1=CC(=O)C(OC)=CC1=O)c1ccccc1 (configuration not stated)	.	3.66µM*	.	.	2.91µM*	.
O=S(=O)(c1ccccc1)N1CCC2(CCCN(c3ncccn3)C2)CC1	.	-3.5%	.	.	?	.
CSCCC(C(=O)NC(C)(C)C)n1c(-c2ccc3c(c2)OCO3)nc2ccccc21 (configuration not stated)	5.0%	23.1µM*	3.6%	?	20.6µM*	i
Cc1ccc(NC(=S)NCCN2CCOCC2)cc1F	5.9%	-0.9%	6.2%	i	11.9%	i
O=C(c1ccncc1)N1N=C(c2ccc(Br)cc2)CC1c1ccccc1O (configuration not stated)	?	?	?	20.6µM*	?	i
CCc1ccc(C(=O)COC(=O)CNC(=O)COc2ccccc2)cc1	13.1%	15.1%	-1.8%	?	-3.9%	?
COc1ccc(NC(=O)c2sc3nc[nH]c(=O)c3c2C)cc1Cl	.	-5.4%	.	.	-19.1%	.
